Potency data for 98 compounds are collected here from PubChem BioAssay AID1159524 (National Center for Advancing Translational Sciences (NCATS), 2015).

In all, about 410,000 compounds went through this assay and about 5,100 (1.2%) were called active. A call without a number means that no potency is given here. Not shown: some 8% with an inconclusive outcome. The call rests on the fitted dose curve; tested in HEK293T cells. Many of the other results were omitted from the sample, so actives are more common in it than they were.
Potency means the concentration at half of the fitted maximal effect.

A short description of this assay: High Throughput Screening for Foot and Mouth Disease Virus Antivirals. Further: nearly all actives have a fitted effect of over 45% in size. The note with it: FMDV antiviral cell-based qHTS; series mostly up to 57.9 µM. On the technique in general: qHTS replaces the single test concentration by a dilution series.
For the compound `CCCCC(=O)N(C)c1c(CC)nc2c(OCc3ccc(Cl)cc3Cl)cccn12`, the Potency result was “inactive”. `CN1CCN(c2ncncc2-c2ccc(C(=O)N(C)C)cc2)CC1`: the Potency result was “inactive”. The same measure for `Cc1cccc(-n2ncc(C(=O)N3CCN(c4ccc(Cl)cc4)CC3)c2C2CCN(C(=O)OC(C)(C)C)CC2)c1`: “inactive”; for `CC(C)(C)OC(=O)NNc1c2ccccc2nc2ccccc12`: 20 µM (active); for `COc1ccc(C2=NS(=O)(=O)N(C)C(C(=O)N3CCCCC3)=C2)cc1`: “inactive”. As for `CCOC(=O)c1c(C)[nH]c(C)c1C(=O)COC(=O)/C=C/c1cccc([N+](=O)[O-])c1`, the Potency result is “inactive”.

Regarding `CCS(=O)(=O)N1CCCC(C(=O)NCCCN(C)Cc2ccccc2)C1` (stereo not drawn), the Potency result was “inactive”.

As for `CCCCCCCCCCCCn1ccc(=N)cc1`, the Potency was 17.8 µM (active). The entry for `Cc1cc(NC(=O)CSc2ncc(C(=O)Nc3ccc(Cl)cc3)c(=O)n2C)no1` is “inactive”.

In the case of `CCOC(=O)c1c(NC(=O)c2cc(CC)on2)sc(C(C)=O)c1C`, the Potency result was “inactive”. The same measure for `Cc1nn(Cc2ccc(F)cc2)c(C)c1NC(=O)c1noc2c1CCc1ccccc1-2`: 31.6 µM (active); for `O=C(Nc1ccccc1C(=O)N1CCOCC1)c1ccc(CSc2ccccc2)cc1`: “inactive”. For the compound `Cc1cnc(CNc2ncncc2-c2ccccc2Cl)cn1`, the Potency entry was “inactive”. The entry for `COc1ccc(NC(=O)CSc2nccn2C2CCCC2)cc1OC` is “inactive”; for `Cc1ccc(NC(=O)c2cnc(SCC(=O)NCC3CCCO3)n(C)c2=O)cc1` (stereo not drawn) it is 25.1 µM (active). The entry for `CCNc1ncc2ncc(=O)n(Cc3cccc(OC)c3)c2n1` is “inactive”; for `Cc1ccc(-n2cc3ccc([N+](=O)[O-])cc3n2)cc1` it is “inactive”. As for `Oc1c(Cl)cc(Cl)c(Cl)c1Cc1c(O)c(Cl)cc(Cl)c1Cl`, the Potency was 5.62 µM (active).

Take `Cc1ccc(CSc2nc3[nH]ncc3c(=O)[nH]2)cc1`: the Potency result was “inactive”. `Cc1ccc2nc(COc3ccc(N(C)S(=O)(=O)c4ccccc4)cc3)cc(=O)n2c1`: the Potency is 31.6 µM (active). Turning to `CC(=O)c1ccc(NC(=O)CSc2nc(-c3ccccc3F)nc3c2c(=O)n(C)c(=O)n3C)cc1`, the Potency result is “inactive”. The same measure for `COc1ccc(CCCOC(Cn2ccnc2)c2ccc(OC)cc2)cc1` (stereo not drawn): “inactive”; for `CCc1ccc(-n2c(SCc3cc(=O)n4cc(Br)ccc4n3)nc3[nH]ncc3c2=O)cc1`: 31.6 µM (active); for `Cc1ccc(CC2(O)CCN(CCOc3ccc(O)cc3)CC2)cc1`: “inactive”. Regarding `O=C(CSc1nc2ccc(Nc3nc(N4CCOCC4)nc(N4CCOCC4)n3)cc2s1)NCc1ccco1`, the Potency entry was “inactive”. The same measure for `CCN(CCCNC(=O)Cn1ncc2c([nH]c3ccccc32)c1=O)c1cccc(C)c1`: “inactive”. The same measure for `Cc1nc(/N=C(\N)NC(=O)NC2CCCCC2)nc2ccccc12`: 31.6 µM (active); for `N#CCCN(C(=O)COC(=O)c1ccc2c(c1)OCCO2)c1ccccc1`: “inactive”; for `COc1ccc(C2CC(=O)N(Cc3ccccc3C)c3c2c(C)nn3-c2nc(C)cc(C)n2)c(OC)c1` (stereo not drawn): “inactive”. The entry for `COC(C[C@@H]1O[C@@H]1C(=O)[C@H](C)OCc1ccccc1)OC` is “inactive”; for `CCC(Oc1ccccc1)C(=O)OCC(=O)Nc1c(C)nn(-c2ccccc2)c1C` (stereo not drawn) it is “inactive”. Consider `CCOC(=O)c1cc2c(=O)n3ccccc3nc2n(CC2CCCO2)c1=NC(=O)c1ccccc1F` (stereo not drawn), for which the Potency entry is “inactive”. The entry for `COc1cccc(CNC(=O)Cc2csc3nc(-c4ccccc4)cn23)c1` is “inactive”. `CCOc1c(Br)cc(/C=C2\C(=O)N(CCC#N)N=C2C)cc1OC`: the Potency is 28.2 µM (active). For `Cc1cc(NC(=O)c2cccc(Cl)c2)ccc1-c1cc2ccccc2oc1=O`, the Potency entry was “inactive”.

Consider `COc1ccc2c(c1)CCc1c(C(=O)Nc3cc(C)ccc3O)noc1-2`, for which the Potency entry was “inactive”. The figure for `Cc1cc(C(=O)CSc2nc(N)cc(=O)[nH]2)c(C)n1CCc1ccc(Cl)cc1` is 22.4 µM (active). The same measure for `COc1ccc(-c2cc(C(=O)NCc3cc(OC)c(OC)c(OC)c3)[nH]n2)cc1`: “inactive”; for `CCS(=O)(=O)c1ncc(N(Cc2ccc(F)cc2)Cc2ccco2)c(C(=O)Nc2cc(C)ccc2C)n1`: “inactive”; for `C[C@@H]1CN(Cc2ccc3c(c2)CN(Cc2ccc(Oc4ncccn4)cc2)CCO3)C[C@H](C)O1`: “inactive”. On to `CC(C)CCn1c(CN(C)Cc2ccccc2)nc2c1c(=O)n(C)c(=O)n2C`, for which the Potency is 39.8 µM (active). The same measure for `CCOC(=O)C1=C(c2ccccc2)NC(=O)NC1c1cc(OC)c(OC)cc1OC` (stereo not drawn): “inactive”. The same measure for `Cc1ccc2nc(CNC(=O)c3ccccc3)[nH]c2c1`: “inactive”. The same measure for `Cc1nc2nc(NCc3cccc(Br)c3)[nH]n2c(=O)c1Cc1ccccc1`: “inactive”; for `COc1ccc2[nH]cc(CCNc3cc(-c4ccccc4CN(C)C)ncn3)c2c1`: “inactive”. With `Cc1cc(C)cc(-n2c(SCC(=O)NCC3CCCO3)nc3c([nH]c4ccccc43)c2=O)c1` (stereo not drawn), the Potency result is “inactive”. Turning to `COc1ccc(NC(=O)C2=CC(c3ccc(OC)c(OC)c3)=NS(=O)(=O)N2C)cc1`, the Potency is 31.6 µM (active). The figure for `CCc1nc2c(OCc3ccc(Cl)cc3Cl)cccn2c1N(C)C(=O)C(C)C` is 31.6 µM (active). The same measure for `COc1ccc(CCNC(=O)C2CCCN2C(=O)Nc2ccccc2)cc1OC` (stereo not drawn): “inactive”; for `Cc1csc(NC(=O)C2CCN(S(=O)(=O)c3ccccc3)CC2)n1`: “inactive”; for `COc1ccccc1CCn1c(=O)c(-c2cn(C)c3ccccc23)nc2cncnc21`: “inactive”. The same measure for `CCn1c(C)c(C)c2cc(C(=O)N3CCN(c4cccc(C)c4C)CC3)ccc21`: “inactive”.

`COc1cccc(N2CCN(S(=O)(=O)c3ccc4c(c3)CCCN4C(C)=O)CC2)c1`: the Potency result is “inactive”.

On to `CC(C)N1C[C@@H](NCc2ccccc2O)C[C@H]1C(=O)N1CCN(c2cccc(C(F)(F)F)c2)CC1`, for which the Potency entry was “inactive”. The same measure for `O=C(CSc1ccccc1)Nc1cc(Cl)ccc1Oc1ccccc1`: “inactive”; for `CCOc1cc(/C=C(/C#N)c2ccc(Cl)cc2)cc(Cl)c1OCC(=O)O`: 8.91 µM (active); for `CCOc1ccc(CNC(=O)c2ccc3nc(CC)c(CC)nc3c2)cc1OC`: “inactive”. `Cc1ccc(CNC(=O)c2c(O)nc3c(C)cccn3c2=O)cc1`: the Potency entry was “inactive”. For `COc1ccccc1C(=O)N[C@@H]1c2ccccc2C2(CCN(C(=O)c3csnn3)CC2)[C@H]1OC`, the Potency entry is “inactive”. The same measure for `COc1ccc(NC(=O)C(=O)NCc2ccco2)cc1`: “inactive”. The same measure for `CCCCCc1c(Cc2ccccc2)ncn1CCc1ccccc1OC`: 35.5 µM (active); for `Cc1ccc(-c2nn(CC(C)(C)C)c3ncnc(N)c23)cc1`: “inactive”; for `O=C(Nc1ccc2nc(SCCOc3ccccc3Cl)sc2c1)c1ccco1`: “inactive”.

`CC(C)CCn1c(=O)c2c(nc3n2CCCN3Cc2ccccc2)n(C)c1=O`: the Potency result is “inactive”. Take `NC(=O)c1sc(-c2ccsc2)cc1N`: the Potency entry is “inactive”.

On to `CCC1CN(CCNC(=O)c2cccnc2C)Cc2cc(OC)ccc2O1` (stereo not drawn), for which the Potency result was “inactive”.

Take `COc1ccc(-n2c(=O)c(-c3cn(C)c4ccccc34)nc3cnc(OC)nc32)cc1`: the Potency entry was “inactive”. Regarding `O=C(Nc1c(-c2ccc(F)cc2)nc2ccccn12)c1cccc(F)c1`, the Potency entry was “inactive”.

Turning to `COc1ccccc1CNC(=O)c1ccc(Cl)c(S(=O)(=O)N2CCCC2)c1`, the Potency entry was “inactive”.

With `COc1ccc(C)cc1-n1c(-c2ccc(C)cc2)cc2c1CC(C)(C)CC2=O`, the Potency result was “inactive”. With `CC1CCCN(Cc2nc3c(c(=O)n(C)c(=O)n3C)n2CC(=O)c2ccccc2)C1` (stereo not drawn), the Potency entry is “inactive”. The entry for `CC(C)CCNC(=O)c1ccc2c(Cl)c3c(nc2c1)CCC3` is “inactive”; for `CC(=O)N1CCN(Cc2cc(=O)oc3cc(C)ccc23)CC1` it is “inactive”; for `CC(C)(C)c1ccc(Oc2ccc(N)cc2)cc1` it is 2.51 µM (active).

Take `Cc1ncc2c(c1CNS(=O)(=O)N(C)C)CCN(C(=O)c1ccccc1F)C2`: the Potency entry was “inactive”.

As to `CCOC(=O)C1=C(c2ccc(OC)cc2)C(=O)c2ccccc2C1=O`, the Potency was 3.55 µM (active). The same measure for `COc1cc(CCC(=O)Nc2ccncc2Cl)cc(OC)c1OC`: “inactive”; for `Cc1ccccc1CNC(=O)c1cccc(NC(=O)c2nsc3ccccc23)c1`: “inactive”. The entry for `COc1ccccc1/C=C/C(=O)OCC(=O)NC1CCCCCC1` is “inactive”.

For the compound `COc1ccc(C2=NS(=O)(=O)N(C)C(C(=O)NC(C)c3ccccc3)=C2)cc1` (stereo not drawn), the Potency result is “inactive”. Take `CS(=O)(=O)N1CCC2(CC1)CN(c1ccncc1)C2`: the Potency result was “inactive”.

Turning to `O=C(Cn1nnc(-c2ccccc2)n1)NC(=O)NC1CCCC1`, the Potency result was “inactive”. The same measure for `COCCNC(=S)N/N=C/c1c(C)[nH]c2ccccc12`: 20 µM (active). The same measure for `COCCn1c(=O)c(-c2cccs2)nc2cncnc21`: “inactive”. As for `CCOc1ccc(NS(=O)(=O)c2ccc(C(=O)NCC3CCCO3)cc2)cc1` (stereo not drawn), the Potency entry was “inactive”. The same measure for `COc1ccc(CNC(=O)CC2Oc3ccc(C)cc3NC2=O)cc1` (stereo not drawn): “inactive”; for `CC(=O)Nc1ccc(S(=O)(=O)N2CCN(c3ccc([N+](=O)[O-])c(NCCN4CCOCC4)c3)CC2)cc1`: “inactive”. The same measure for `COC(=O)c1ccc(NC(=O)CCc2c(C)nn(-c3ccc(N4CCCC4)nn3)c2C)cc1`: “inactive”. The same measure for `CCn1cc(C(=O)N2CCN(c3cc(C)ccc3C)CC2)c(=O)c2cc(S(=O)(=O)N(C)C3CCCCC3)ccc21`: “inactive”. On to `O=S(=O)(c1cccc(-c2nnc3n2CCCCC3)c1)N1CCOCC1`, for which the Potency result was “inactive”. The entry for `Cc1ccc(OCCSc2nc(C)c(Cc3ccccc3)c(=O)[nH]2)cc1` is “inactive”; for `COCCNc1ncnc2ccc(-c3cccnc3)cc12` it is “inactive”. The figure for `CCN1CCC(O)(/C=C/c2ccc(C)cc2)C(C(=O)/C=C/c2ccc(C)cc2)C1` (stereo not drawn) is 28.2 µM (active); for `CC(=O)N(CN1C(=O)C2C3C=CC(C3)C2C1=O)c1cccc(Cl)c1` (stereo not drawn) it is “inactive”; for `CCc1ccccc1NC(=O)Cn1c(=O)n(CC2CCC(C(=O)NCCc3ccccc3)CC2)c(=O)c2ccccc21` (stereo not drawn) it is “inactive”. The entry for `CCc1ccc(CNC(=O)C2CCN(c3nnc(C)c4c(C)n(-c5ccc(C)cc5)nc34)CC2)cc1` is “inactive”; for `COc1ccc2c(c1)NC(=O)C2CC(=O)N1CCOc2c(cc(-c3cnc4ccccc4c3)cc2OC)C1` (stereo not drawn) it is “inactive”. As to `COc1ccccc1CNc1nc(-c2c(C)noc2C)nc2ccccc12`, the Potency result is “inactive”.
